# FBW7 act – activators of human E3 ligase FBW7; Q969H0; AlphaScreen FBW7–phospho-cyclin E peptide binding, activator screen; normalized activity (activation), % at 26.1 µM; 650,000 tested, 0.13% active; AID 1259310; in the data active = normalized activity above about 1.9%;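 also: purified mutant Fbw7 with reduced substrate affinity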
# Target sequence (Q969H0 whole entry, looked up): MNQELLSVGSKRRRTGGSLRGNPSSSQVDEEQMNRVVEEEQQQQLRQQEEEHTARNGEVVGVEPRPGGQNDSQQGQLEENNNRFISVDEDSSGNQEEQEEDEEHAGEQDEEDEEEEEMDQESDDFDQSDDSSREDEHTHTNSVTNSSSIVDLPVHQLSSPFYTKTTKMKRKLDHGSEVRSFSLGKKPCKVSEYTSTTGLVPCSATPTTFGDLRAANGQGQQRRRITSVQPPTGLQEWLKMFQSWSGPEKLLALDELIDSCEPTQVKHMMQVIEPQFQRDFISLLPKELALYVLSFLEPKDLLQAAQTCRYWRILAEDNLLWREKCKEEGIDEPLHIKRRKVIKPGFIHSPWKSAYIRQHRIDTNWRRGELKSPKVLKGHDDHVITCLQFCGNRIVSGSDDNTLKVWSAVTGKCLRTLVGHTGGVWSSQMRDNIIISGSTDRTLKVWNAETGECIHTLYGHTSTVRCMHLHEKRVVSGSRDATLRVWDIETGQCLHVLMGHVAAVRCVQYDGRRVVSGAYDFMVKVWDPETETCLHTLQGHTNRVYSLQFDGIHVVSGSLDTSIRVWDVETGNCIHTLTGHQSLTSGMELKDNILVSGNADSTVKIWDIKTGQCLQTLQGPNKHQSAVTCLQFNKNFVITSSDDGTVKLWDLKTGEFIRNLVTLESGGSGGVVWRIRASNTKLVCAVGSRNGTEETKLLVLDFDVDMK
# TEAD-YAP block – TEAD-YAP interaction inhibition; HEK-TIYL cells, TEAD-Gal4/YAP UAS-luciferase luminescence; inhibition, % at 9.12 µM; 640,000 tested, 1.4% active; in the data active = inhibition above about 32%
# MITF inh – inhibitors of human MITF | AID 1259374 | AlphaScreen MITF homodimerization, bead proximity signal | O75030 | 650,000 tested, 0.91% active | inhibition, % at 2.6 µM; in the data active = inhibition above about 50%
# GPR151 ag – human GPR151 activation. Q8TDV0. PathHunter beta-arrestin GPR151 cells, luminescence. activation, % at 11.2 µM. 650,000 tested, 1% active; in the data active = activation above about 4.9%
# A number is an active result; i = inactive. Only some compounds are listed: those with a hit (about 3.5% of all), similar ones and a draw of the others.
SMILES,FBW7 act,TEAD-YAP block,MITF inh,GPR151 ag
COc1cccc(/C=N/NC(=O)c2cccc(NC(=O)c3ccccc3F)c2)c1O,i,64,i,i
CC(=O)Nc1ccc2nc(SCC(=O)NCc3ccccc3)sc2c1,i,38,i,i
Cc1[nH]nc2c1C(c1cc(Br)c(C)s1)C(C#N)=C(N)O2 (stereo not drawn),i,33,i,i
COc1ccc(-c2ccc(C(C)=O)cc2)cc1,i,i,i,i
COc1cccc(C=Nc2cnn(C)c2C(N)=O)c1O,3.6,i,i,i
Cc1ccc(Oc2ccc(S(=O)(=O)N3CCOCC3)cc2S(=O)(=O)N2CCOCC2)c(-n2nc3ccccc3n2)c1,i,i,i,i
CC1=NNC(=O)C1CCc1ccncc1 (stereo not drawn),i,i,i,i
CCOC(=O)c1c(N)sc(C(=O)Nc2ccccc2F)c1C,i,48,i,i
COc1ccccc1C1=N/C(=C\c2cccs2)C(=O)O1,i,i,i,i
Fc1ccc(Nc2ccn3ncc(-c4cccs4)c3n2)cc1Cl,i,i,i,i
CC1=C(C(=O)OCCOc2ccccc2)C(c2ccccc2[N+](=O)[O-])C2=C(CCCC2=O)N1 (stereo not drawn),i,35,i,i
CC1CC(C)CN(C(=O)CSc2nnc(-c3ccccc3F)o2)C1 (stereo not drawn),i,i,i,i
O=C(NCc1nc2ccccc2[nH]1)c1ccc2nc(-c3ccc(N4CCOCC4)nc3)sc2c1,6.9,i,i,i
O=C(Nc1ccc(OCc2ccccc2)cc1)c1ccc(CN2CCOCC2)cc1,i,49,i,i
CC(=O)NC(c1ccc(Cl)cc1Cl)c1ccc2cccnc2c1O (stereo not drawn),i,89,i,i
COc1ccc(-c2nsc(SCC(=O)Nc3ccccc3)n2)cc1,i,i,i,i
COc1cccc(OCC(=O)Nc2c(C(=O)Nc3cccc(F)c3)oc3ccccc23)c1,i,i,i,i
CCCC(=O)NC(c1ccc(OC)c(OC)c1)c1ccc2cccnc2c1O (stereo not drawn),i,87.5,i,i
O=C(Nc1ccc(I)cc1)c1cc([N+](=O)[O-])ccc1Cl,i,38,i,i
S=C(NCCc1ccccc1)N/N=C/c1ccccn1,i,80.5,i,i
Cc1ccc(C(=O)N/C(=C/c2ccc(-c3ccc(Cl)cc3)o2)C(=O)NCc2ccccc2)cc1,i,i,i,i
COc1ccc2cc(Br)ccc2c1CC(=O)Nc1nc(C)cs1,i,38,i,i
CCN(CC)c1ccc(N)c(C)c1,i,i,80.0,i
OC1CCC(Nc2nccn3c(-c4ccsc4)cnc23)CC1 (stereo not drawn),2.1,i,i,i
Cc1cc(/C=N/Nc2nc3ccccc3s2)c(C)n1C1CC1,i,57,i,i
SMILES,FBW7 act,TEAD-YAP block,MITF inh,GPR151 ag
c1cncc(Nc2nc(Nc3ccc(N4CCOCC4)cc3)c3[nH]cnc3n2)c1,i,37,i,i
CCOC(=O)c1ccccc1NC(=O)/C(C#N)=C/c1ccccc1OC(C)C,i,i,i,i
Nc1c(C(=O)c2ccccc2)sc2nc3c(cc12)CCCC3,i,40,i,i
CCCNc1cc(C)nc(Nc2ccc(-n3ccnc3)cc2)n1,i,35,i,i
OCCN1CCN(Cc2c3ccccc3cc3ccccc23)CC1,i,i,i,i
Cc1nc2sccn2c1C(=O)Nc1cccc(OC(F)(F)F)c1,1.9,i,i,i
CCCCC(c1nnnn1CCOC)N1CCN(c2cccc(C(F)(F)F)c2)CC1 (stereo not drawn),i,i,i,i
CC(=O)Nc1cccc(C(F)(F)F)c1,i,i,i,i
COc1cc(Nc2nc(Nc3ccc(NC(C)=O)cc3)c3ncn(-c4ccccc4)c3n2)cc(OC)c1OC,i,39,i,i
Nc1ccc(-c2nc3cc(Cc4ccc5oc(-c6ccc(N)cc6)nc5c4)ccc3o2)cc1,i,i,i,i
CCCCc1ccc(-n2nnnc2SCC(=O)Nc2sccc2C(N)=O)cc1,i,37.0,i,i
CN(C)c1ccc(C(=O)N2CCOCC2)cc1,i,i,i,i
Cc1cccc(NC(=O)c2cc(Cl)ccc2[N+](=O)[O-])c1,i,45,i,i
Nc1ccc(Nc2nc(-c3ccc(O)c(O)c3)cs2)cc1,i,i,97.8,i
COC(=O)C1=CN(Cc2ccc(F)cc2)C=C(C(=O)OC)C1c1ccccc1OC(C)C,5.0,i,i,i
COc1cccc(C2CC(=O)N3C(=C2C#N)SCC3(O)c2cccc(OC)c2)c1 (stereo not drawn),i,51,i,i
COCCNc1c(-c2ccc(C)cc2)c(=O)c1=O,i,i,i,i
CCOCCn1c(=NC(=O)c2cccc(OC)c2OC)sc2ccccc21,i,74.2,i,i
O=C(CN1CCN(c2ccc(O)cc2)CC1)Nc1ccc(N2CCOCC2)cc1,i,i,i,i
CCN(CC)C(=O)C1CCCN(c2nc(N)c3ncn(-c4ccsc4)c3n2)C1 (stereo not drawn),i,51,i,i
CC(=O)c1cccc(-c2ncc(C)c(NCc3nc4ccccc4[nH]3)n2)c1,i,i,i,i
CCCCNC(=O)c1sc2nc(C)nc(N(C)c3ccc(C(C)C)cc3)c2c1C,i,i,i,i
Cc1ccc(-n2c(SCc3cc(=O)n4ccccc4n3)nc3[nH]ncc3c2=O)cc1Cl,i,33,i,i
O=C(COC(=O)c1ccc(F)c(S(=O)(=O)N2CCOCC2)c1)c1ccc(Cl)cc1,i,i,i,i
COc1cc2[nH]c(=S)n(NC(=O)c3ccccc3)c(=O)c2cc1OC,i,i,i,i
SMILES,FBW7 act,TEAD-YAP block,MITF inh,GPR151 ag
COc1ccc(/C(C)=N/OC/C(O)=C(\C#N)c2nc3ccccc3[nH]2)c(OC)c1,i,i,i,i
O=C(Nc1ccccc1OC(F)F)c1cc([N+](=O)[O-])ccc1N1CCOCC1,i,i,i,i
CC(=O)Oc1ccc(C(=O)N2CCN(c3cccc(C)c3C)CC2)cc1,i,51,i,i
CC1=C(C(=O)NCc2ccccc2)C(c2ccc(Cl)cc2Cl)n2ncnc2N1 (stereo not drawn),i,i,i,i
COCCn1c(=NC(=O)c2ccccc2OC)sc2cc(OC)ccc21,i,i,i,i
CN(C)C(=O)Cn1c(SCC(=O)N2CCCc3ccccc32)nc2ccccc21,i,35,i,i
Cn1ccsc1=NC(=O)C1COc2ccccc2O1 (stereo not drawn),i,i,i,i
Cc1cc(NC(=O)CSc2nnc3n(-c4ccccc4)c(=O)c4ccccc4n23)no1,i,i,i,i
CCN(Cc1ccccc1)C(=O)c1sc2nc3n(c(=O)c2c1C)CCCC3,i,37.2,i,i
C=CCn1c(C(CCCC)CC(O)COCC(C)C)n[nH]c1=S (stereo not drawn),i,i,i,i
COc1cc(/C(C)=N/NC(=O)c2n[nH]c3c2CCC3)ccc1O,i,35,i,i
CCOc1ccc(NC(=O)C(CC(=O)O)C2CCCO2)cc1 (stereo not drawn),i,i,i,i
COc1ccc(C(=O)Nn2c(SCC(=O)N3CCC(C)CC3)nc3ccccc3c2=O)cc1,i,82,i,i
COc1ccc(NC(=O)C(C)N(c2ccc(C)cc2)S(C)(=O)=O)cc1Cl (stereo not drawn),i,i,i,i
O=C(Cc1ccccc1)N/N=C/c1ccc2cccnc2c1,i,i,i,i
CCOc1ccc2nc(SCC(=O)Nc3ccccc3-c3ccccc3)sc2c1,i,i,i,i
N#Cc1c(-c2ccco2)cc(C2CC2)nc1N,i,i,i,i
CCCc1ccc(OCC(=O)Nc2nccs2)cc1,i,81,i,i
CCC(=O)N1c2ccccc2NC2=C(C(=O)CC(C)(C)C2)C1c1ccc(N(C)C)cc1 (stereo not drawn),i,i,i,i
Cc1ncc(CO)c(/C=N/Nc2cccc(Cl)n2)c1O,i,i,i,i
